Consider 40 compounds from PubChem BioAssay.

Values without a mark were called inactive. How the calls were made is not given here.

This experiment concerns Aerobactin synthetase IucA (Klebsiella pneumoniae, hypervirulent). The experiment is described as follows: IucA enzyme inhibition, biochemical, LOPAC library, absorbance readout (AID 1346212).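 Further: 100% = no compound wells and 0% = no enzyme wells.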 The conditions noted are these: IucA enzyme assay, absorbance (OD) readout; stronger effect = lower value;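 tested at 8 µM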.
Consider `NC1=NCC2c3ccccc3Cc3ccccc3N12` (stereo not given), for which the remaining activity is 91.6%.

With `Nc1ncnc2c1c(-c1ccc(Oc3ccccc3)cc1)cn2C1CCCC1`, the remaining activity is 122%.

For `C=CCN1CCc2c(cc(O)c(O)c2Br)[C@@H](c2ccccc2)C1`, the remaining activity was 116%.

Consider `CN1CCN(CC/C=C2/c3ccccc3Sc3ccc(S(=O)(=O)N(C)C)cc32)CC1`, for which the remaining activity was 99.4%.

In the case of `COc1ccc2c(c1)CC[C@@H]1[C@@H]2CC[C@]2(C)[C@@H](NCCCCCCN3C(=O)CCC3=O)CC[C@@H]12`, the remaining activity was 119%.

Take `Nc1ccc(-c2ccc3ccccc3n2)cc1`: the remaining activity is 107%.

Consider `Cc1nc2sccn2c(=O)c1CCN1CCC(=C(c2ccc(F)cc2)c2ccc(F)cc2)CC1`, for which the remaining activity was 99.1%.

Regarding `CC(C)COC(=O)OCN1C(=O)CN(CCN2CC(=O)N(COC(=O)OCC(C)C)C(=O)C2)CC1=O`, the remaining activity is 96.8%.

With `COc1ccc2c(c1)c(CC(=O)O)c(C)n2Cc1ccc(F)cc1`, the remaining activity was 101%.

On to `COc1cc(C(O)CO)ccc1OS(=O)(=O)O` (stereo not given), for which the remaining activity is 99.3%.

Regarding `Clc1ccc(Cn2c(CN3CCCC3)nc3ccccc32)cc1`, the remaining activity is 115%.

Turning to `CC(C)CN(C)c1nc(N)c(C(=O)N=C(N)N)nc1Cl`, the remaining activity is 114%.

On to `COc1ccc2c(c1)c(CC(=O)O)c(C)n2C(=O)c1ccccc1`, for which the remaining activity is 111%.

On to `CCCCCCCC/C=C\CCCCCCCC(=O)NCCO`, for which the remaining activity was 98.7%.

Turning to `COc1cc(CNC(=O)CCCCCCC(C)C)ccc1O`, the remaining activity was 96.1%.

For `CN(C)c1nc(N)c(C(=O)N=C(N)N)nc1Cl`, the remaining activity is 119%.

For the compound `C[C@@H](CN1CCC(Cc2ccccc2)CC1)[C@@H](O)c1ccc(O)cc1`, the remaining activity was 92.9%.

Consider `CC(=O)SCC[N+](C)(C)C`, for which the remaining activity is 117%.

On to `Oc1cc2c(cc1O)CN(C(=S)NCCc1ccc(Cl)cc1)CCC2`, for which the remaining activity was 97.8%.

Take `O=c1[nH]c2ccccc2c2ccccc12`: the remaining activity was 97.7%.

For `CCC1(O)CC2CN(CCc3c([nH]c4ccccc34)[C@@](C(=O)OC)(c3cc4c(cc3OC)N(C)C3[C@]45CCN4CC=C[C@@](CC)([C@@H](OC(C)=O)[C@]3(O)C(=O)OC)[C@H]45)C2)C1` (stereo not given in full), the remaining activity was 102%.

Turning to `OC[C@H]1NC[C@@H](O)[C@@H]1O`, the remaining activity is 102%.

For `CC(C)NC[C@@H](O)c1ccc(O)c(O)c1`, the remaining activity is 119%.

In the case of `NCCCCCCCCCCN`, the remaining activity was 104%.

In the case of `c1ccc2nc(C3=NCCN3)ccc2c1`, the remaining activity is 121%.

As to `CCCC[C@@]1(C2CCCC2)Cc2cc(OCC(=O)O)c(Cl)c(Cl)c2C1=O`, the remaining activity was 106%.

Consider `O=C(O)/C=C/C(O)c1ccc(Cl)cc1` (stereo not given), for which the remaining activity was 120%.

Turning to `CC[C@H](NC(=O)c1c(C)c(-c2ccccc2)nc2ccccc12)c1ccccc1`, the remaining activity is 114%.

`COc1ccccc1N1CCN(CCN(C(=O)c2ccc(I)cc2)c2ccccn2)CC1`: the remaining activity is 122%.

With `Cc1cccc(C)c1OCC(C)N` (stereo not given), the remaining activity was 113%.

Turning to `Cc1nc(N=Nc2ccc(C(=O)O)cc2)c(COP(=O)(O)O)c(C=O)c1O`, the remaining activity was 110%.

As for `COC1=C(OC)C(=O)c2ccccc2C1=O`, the remaining activity is 109%.

As to `Cc1ccccc1N1CCN(S(=O)(=O)C[C@@]23CC[C@H](CC2NC(=O)[C@H](N)CCS(C)(=O)=O)C3(C)C)CC1` (stereo not given in full), the remaining activity was 121%.

For the compound `N[C@@H](COP(=O)(O)O)C(=O)O`, the remaining activity is 124%.

As for `CNCC[C@@H](Oc1ccc(C(F)(F)F)cc1)c1ccccc1`, the remaining activity is 105%.

Take `CC(/C=C/c1cccc(Oc2ccc(F)cc2)c1)N(O)C(N)=O` (stereo not given): the remaining activity is 99.1%.

With `COC(=O)C1=C(C)NC(C)=C(C(=O)OC(C)(C)CN(C)CCC(c2ccccc2)c2ccccc2)C1c1cccc([N+](=O)[O-])c1` (stereo not given), the remaining activity is 109%.

For the compound `N=C(N)c1ccccc1`, the remaining activity is 121%.

As for `CN(Cc1cnc2nc(N)nc(N)c2n1)c1ccc(C(=O)N[C@@H](CCC(=O)O)C(=O)O)cc1`, the remaining activity was 117%.

As to `N#C/C(=C\c1ccc(O)c(O)c1)C(=O)N1CCc2ccccc21`, the remaining activity is 107%.
